Assay outcomes deposited in PubChem BioAssay by Sanford-Burnham Center for Chemical Genomics.
CYP2C19 inh: human CYP2C19 inhibition; P33261; CYP2C19 Supersomes, luciferin-H EGE luminescence, 30 min; inhibition, % at 5 µM; 21% of 96,000 active;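 active = CYP2C19 inhibition above a set limit at 5 µM in the primary screen, cut at about 50% in these data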;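 note: plate controls were negative control wells for no effect and 2.5 mM tranylcypromine positive control for full effect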
Target sequence (P33261 whole entry, looked up): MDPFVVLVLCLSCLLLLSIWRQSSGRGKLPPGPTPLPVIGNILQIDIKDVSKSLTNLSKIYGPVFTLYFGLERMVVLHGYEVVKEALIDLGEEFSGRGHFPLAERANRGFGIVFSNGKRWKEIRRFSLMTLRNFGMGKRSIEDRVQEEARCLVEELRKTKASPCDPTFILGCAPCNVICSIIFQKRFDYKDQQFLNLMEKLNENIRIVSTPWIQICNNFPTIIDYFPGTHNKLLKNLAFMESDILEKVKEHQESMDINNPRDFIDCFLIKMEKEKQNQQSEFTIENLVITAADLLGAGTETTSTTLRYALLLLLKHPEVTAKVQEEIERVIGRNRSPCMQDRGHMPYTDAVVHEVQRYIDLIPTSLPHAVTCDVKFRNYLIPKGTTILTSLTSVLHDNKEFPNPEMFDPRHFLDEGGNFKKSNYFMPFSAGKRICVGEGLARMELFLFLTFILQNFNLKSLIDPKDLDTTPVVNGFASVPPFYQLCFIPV
CYP2C9 act: CYP2C9 (human) activation. P11712. recombinant CYP2C9, luciferin-H conversion, luminescence; active compounds read high; factor 1 = untreated enzyme, 0 = blocked. activation factor at 5 µM. 1.4% of 96,000 active;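 active = activation factor of 2 or more for CYP2C9 at a 5 µM dose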;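 note: 0 = sulfaphenazole-blocked wells and 1 = vehicle-only wells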
CYP2C19 act: activators of human cytochrome P450 2C19; recombinant CYP2C19, luciferin-H EGE luminescence; active compounds read high; 0 = fully inhibited enzyme, 1 = untreated enzyme; activation factor at 5 µM; 96,000 tested, under 10 active; AID 1025;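 active = activation factor of at least 2 at 5 µM in the primary screen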;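 note: 0 = wells with 2.5 mM tranylcypromine and 1 = vehicle-only wells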
CYP2C9 inh: human CYP2C9 inhibition. P11712. CYP2C9 Supersomes, luciferin-H conversion, luminescence. inhibition, % at 5 µM. 20% of 96,000 active. AID 777;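 active = blocking of liver enzyme CYP2C9 beyond about 50% at 5 µM, limit read from the data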
PLAP activator: human PLAP activation. P05187. purified PLAP enzyme, luminescent substrate read-out; active compounds read high. activation fold at 20 µM. 1.2% of 96,000 active. AID 696; in the data active = activation fold above about 2
The depositor's hits bear a star. Only some compounds are listed: those with a hit (about 31% of all), similar ones and a draw of the others.

SMILES | CYP2C19 inh | CYP2C9 act | CYP2C19 act | CYP2C9 inh | PLAP activator
CC(C)c1ccc(-c2nc(N3CCOCC3)[nH]c(=O)c2C#N)cc1 | 8 | 0.9 | 0.9 | 11 | 1.1
CCOC(=O)CSc1nnc(-c2c[nH]c3ccccc23)n1CC | 76* | 0.9 | 0.2 | 9 | 0.9
CCOc1ccc2noc3c2c1C(=O)c1ccccc1-3 | -8 | 1 | 1.1 | 3 | 1.1
O=C(CCOc1ccccc1)OCC(=O)c1cc2ccccc2o1 | 70* | 0.4 | 0.3 | 65* | 1.1
O=C(c1ccc2c(=O)n3c(nc2c1)CCCCC3)N1CCN(C(c2ccccc2)c2ccccc2)CC1 | 53* | 0.4 | 0.5 | 62* | 1.6
Cc1cc(C)nc(SCC(=O)N/N=C/c2cccn2-c2cccc(C(F)(F)F)c2)n1 | 32 | 0.8 | 0.7 | 17 | 1.5
O=C(CSc1nnc(-c2cnccn2)n1Cc1ccco1)c1ccccc1 | 35 | 0.6 | 0.7 | 38 | 0.9
CCOCCN1CCN(c2c3c(nc4cc(-c5ccc(F)cc5)nn24)CCC3)CC1 | 14 | 0.5 | 0.9 | 50* | 1.4
Fc1ccccc1N1CCN(C(c2cccs2)c2nnnn2CCc2ccccc2)CC1 (stereo not drawn) | 70* | 0.4 | 0.3 | 57* | 1.2
CCOC(=O)c1c(C)nc2sc(C(=O)Nc3ccccc3)c(N)c2c1-c1ccc(OC)cc1 | 76* | 0.2 | 0.2 | 82* | 1.4
COc1ccc(C(=O)/C=C(\C)NCc2ccc3c(c2)OCO3)cc1 | 24 | 0.7 | 0.8 | 26 | 0.9
Cc1ccccc1OCC(O)Cn1c(=N)n(CCN2CCOCC2)c2ccccc21 (stereo not drawn) | 1 | 0.4 | 1 | 57* | 1.8
COc1cc(-c2nnc(SCc3cc(=O)oc4cc(C)ccc34)o2)cc(OC)c1OC | 66* | 0.2 | 0.3 | 83* | 1.8
CC1CCC(NC(=O)C2CCN(C(=O)NC3CCCCC3)CC2)CC1 (stereo not drawn) | -17 | 1.2 | 1.2 | -18 | 1.2
C=C1c2cc(C)ccc2NC(=O)N1c1ccc(C)cc1 | 56* | 1 | 0.4 | 4 | 0.9
COC(=O)Nc1sc2c(c1C(N)=O)CCCCCC2 | 55* | 1.1 | 0.5 | -8 | 1
CCc1ccccc1NC(=O)CSc1nnc(-c2ccco2)n1N | 56* | 1.1 | 0.4 | -10 | 0.9
O=C1c2cccnc2C(=O)N1C1CCCCC1 | 11 | 0.9 | 0.9 | 13 | 0.9
CC(=O)Nc1ccc(NC(=O)C2CC(=O)N=C(N)S2)cc1 (stereo not drawn) | -2 | 1 | 1 | 1 | 1
Cc1ccc(Cn2c(=N)n(CC(O)COc3ccccc3)c3ccccc32)cc1 (stereo not drawn) | 53* | 0.9 | 0.5 | 14 | 9.4
Cc1cc(C(=O)N2CCN(C/C=C/c3ccccc3)CC2)cs1 | 59* | 0.4 | 0.4 | 61* | 1.6
C=CCc1cccc2cc(C(=O)O)c(=O)oc12 | -3 | 1.1 | 1 | -8 | 0.8
Cc1ccc(C(=O)Oc2cccc(NC(=O)c3cccs3)c2)cc1S(=O)(=O)N1CCOCC1 | 46 | 0.4 | 0.5 | 58* | 1.4
CCCCSc1ccc(NC(=O)c2cccnc2)cc1 | 23 | 0.5 | 0.8 | 49 | 0.7
Cn1c(SCc2nc3ccccc3[nH]2)nnc1-c1cccnc1 | 13 | 1 | 0.9 | -4 | 1
SMILES | CYP2C19 inh | CYP2C9 act | CYP2C19 act | CYP2C9 inh | PLAP activator
CC(C)CCNC(=O)CN(C)S(=O)(=O)c1cccc2nsnc12 | 25 | 0.5 | 0.7 | 50* | 0.9
O=C(c1cc2nc(-c3ccco3)cc(C(F)(F)F)n2n1)N1CCN(c2ccccn2)CC1 | 30 | 0.7 | 0.7 | 27 | 1.5
Cc1ccc(S(=O)(=O)N2CCCCC2C(=O)N2CCN(Cc3ccccc3)CC2)cc1 (stereo not drawn) | 85* | 2.9* | 0.2 | -195 | 1.5
Cc1ccc(NC(=O)CCC(=O)c2cccs2)cc1 | 82* | 0.6 | 0.2 | 41 | 0.9
C=CCNC(=O)C1CC(=O)N(c2ccc(OCC(=O)Nc3ccccc3)cc2)C1 (stereo not drawn) | 19 | 0.4 | 0.8 | 55* | 0.8
COC(=O)CN(c1nc(C)cc(OC)n1)S(=O)(=O)c1ccc(C)cc1 | 26 | 0.8 | 0.7 | 18 | 0.9
O=C1c2ccccc2C(=O)N1C/C=C/CN1C(=O)c2ccccc2C1=O | -2 | 1 | 1 | 2 | 0.8
COc1ccc(S(=O)(=O)Nc2ccc(NC(C)=O)cc2)cc1 | 97* | 0.1 | 0 | 90* | 0.9
CCC(=O)NNC(=O)CCC(=O)Nc1ccccc1 | 2 | 1 | 1 | -2 | 1.1
CC(=O)N(CCCCN1C(=O)c2ccccc2C1=O)c1ccc(C)cc1 | 23 | 0.8 | 0.8 | 16 | 1.1
Cc1ccc(C2CC(=O)NC(SCc3ccccc3)=C2C#N)o1 (stereo not drawn) | 34 | 0.5 | 0.7 | 53* | 0.7
O=c1c(-c2ccnn2-c2ccc(F)cc2)cnc2n1CCS2 | 79* | 0.9 | 0.2 | 8 | 1.1
CCOC(=O)N1CCN(C(=O)Nc2ccc(Cl)cc2Cl)CC1 | 44 | 1 | 0.6 | 2 | 1.1
CC1(C)Cc2ccccc2-c2nnc(SCC(=O)Nc3nc4ccccc4s3)n21 | 9 | 0.9 | 0.9 | 7 | 1.1
Cc1cccc(N2CCN(CC(=O)Nc3nccs3)CC2)c1C | 82* | 0.4 | 0.2 | 62* | 2.3*
COC(=O)CSc1nc(N)c(C#N)c(C(C)C)c1C#N | 59* | 0.5 | 0.4 | 48 | 1.1
Cc1nc2nc(SCC(=O)C(C)(C)C)[nH]c2cc1Br | 30 | 0.8 | 0.7 | 17 | 1
Nc1sc(-c2ccccc2)cc1C(=O)O | 37 | 0.4 | 0.6 | 64* | 1.3
CCOC(=O)CSc1nc(C)c(C(C)=O)cc1C#N | 38 | 0.8 | 0.6 | 20 | 1.3
Cc1ccccc1NC(=O)c1csc2c1CCCC2 | 20 | 1.1 | 0.8 | -6 | 1.2
CCN(CC)S(=O)(=O)c1ccc(C(=O)N2CCN=C2SCc2cccnc2)cc1 | 38 | 0.5 | 0.6 | 48 | 1.1
Cc1ccc2c(N)c(C#N)sc2n1 | 19 | 0.9 | 0.8 | 12 | 0.9
N#Cc1nc(-c2cccs2)oc1N1CCN(c2ccccc2)CC1 | 41 | 0.6 | 0.6 | 39 | 1
Cc1ccc(CNC(=O)c2cc3c(=O)n4ccccc4nc3n(Cc3ccco3)c2=N)cc1 | 10 | 0.4 | 0.9 | 56* | 1.2
CC(C)(C)n1nnnc1C(c1cccs1)N(Cc1cccnc1)Cc1ccccc1Cl (stereo not drawn) | 96* | 0.1 | 0 | 92* | 1.8
